Consider 78 molecules from the supplement of paper PMC8183993.

Counter-ions that a name gives are not always drawn. ± gives the standard deviation of the averaged measurements. The full ranking holds about 3,100 compounds; the median of “mean cytoplasmic OPP incorporation (global translation) relative to DMSO” is about 100, and the lowest 2% start at about 56. The sample as a whole holds a higher share of the lowest values than the screen did.

This experiment deals with U2OS. Briefly: mean cytoplasmic OPP incorporation (global translation) relative to DMSO (% of DMSO); higher = more protein synthesis. The conditions noted are these: 10 µM; 24 h. As to the method: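 Primary image-based screen in U2OS cells: compounds at 10 uM for 24 h, then a 1 h o-propargyl-puromycin (OPP) pulse, click labelling, and high-throughput microscopy. Mean cytoplasmic OPP intensity and nuclei count were normalised to DMSO wells within each plate (DMSO = 100) and averaged over triplicate plates.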
Take `CCCC(CCC)C(=O)NO` [Valproic acid hydroxamate]: the “mean cytoplasmic OPP incorporation” value turned out to be 110.

In the case of `COc1cc(OC)c(NC(=O)Nc2cc(C)on2)cc1Cl`, the “mean cytoplasmic OPP incorporation” value was 103.

Take `CCOc1ccccc1OCC1CNCCO1` (stereo not drawn) [Viloxazine hydrochloride]: the “mean cytoplasmic OPP incorporation” value was 87.8.

For the molecule `Cc1cnc(NC(=O)Nc2cc(Br)c(C)cc2OC[C@@H]2CNCCO2)cn1`, the “mean cytoplasmic OPP incorporation” value is 45.6.

For the molecule `CC(=O)OCCN1C(=O)c2c(C)nc3ccc(S(=O)(=O)N4CCOCC4)cc3c2C1=O` [Ivachtin], the “mean cytoplasmic OPP incorporation” value was 105.

On to `CCOC(=O)C1=CN(Cc2ccccc2)C=C(C(=O)OCC)C1c1ccccc1`, for which the “mean cytoplasmic OPP incorporation” value is 99.2.

For the molecule `Nc1ncn(C2CC(O)C(CO)O2)c(=O)n1` (stereo not drawn) [5-Aza-2-deoxycytidine], the “mean cytoplasmic OPP incorporation” value amounted to 94.5.

`CCCn1c(=O)c2[nH]c(-c3ccccc3)nc2n(CCC)c1=O` [1,3-Dipropyl-8-phenylxanthine]: the “mean cytoplasmic OPP incorporation” value amounted to 99.1.

For the molecule `CCCn1c(=O)c(C)cn2nc(N)nc12`, the “mean cytoplasmic OPP incorporation” value was 104.

In the case of `CCCC[C@@H](C=O)NC(=O)OC(C)(C)C`, the “mean cytoplasmic OPP incorporation” value is 101.

`CC1=C(/C=C/C(C)=C/C=C/C(C)=C/C(=O)O)C(C)(C)CCC1O` (stereo not drawn) [4-Hydroxyretinoic acid]: the “mean cytoplasmic OPP incorporation” value is 101.

Turning to `COC(=O)[C@]12CCC(C)(C)C[C@H]1[C@H]1C(=O)C=C3[C@@]4(C)C=C(C#N)C(=O)C(C)(C)[C@@H]4CC[C@@]3(C)[C@]1(C)CC2` [Bardoxolone Methyl], the “mean cytoplasmic OPP incorporation” value turned out to be 25.6.

With `N[C@@H](Cc1cc(I)c(Oc2ccc(O)cc2)c(I)c1)C(=O)O` [3,5-Diiodo-L-thyronine], the “mean cytoplasmic OPP incorporation” value was found to be 103.

In the case of `CCN(CC)Cc1ccc2cc(COC(=O)Nc3ccc(C(=O)NO)cc3)ccc2c1` [ITF2357 (Givinostat)], the “mean cytoplasmic OPP incorporation” value stood at 104.

`CC(C)[C@H](C(=O)Nc1ccc(C(=O)NO)cc1)c1ccccc1`: the “mean cytoplasmic OPP incorporation” value worked out at 53.

With `CC(=O)Nc1ccccc1` [Acetanilide (Antifebrin)], the “mean cytoplasmic OPP incorporation” value was 102.

Regarding `COc1ccc(CN2C(=O)C(=O)c3cc(OC(F)(F)F)ccc32)cc1`, the “mean cytoplasmic OPP incorporation” value is 102.

Regarding `CC(C)Oc1ccc2c(=O)c3cc(C(=O)O)ccc3oc2c1`, the “mean cytoplasmic OPP incorporation” value stood at 102.

On to `O=[N+]([O-])c1ccccc1S(=O)(=O)NCC1CCC(CNCC2CCc3ccccc3C2)CC1` (stereo not drawn) [NTNCB hydrochloride], for which the “mean cytoplasmic OPP incorporation” value worked out at 114.

For `CC(C)NCCN(C(C)C)S(=O)(=O)c1ccc(Cl)cc1Cl`, the “mean cytoplasmic OPP incorporation” value was 95.9.

For `C[N+](C)([O-])CCNc1ccc(NCC[N+](C)(C)[O-])c2c1C(=O)c1c(O)ccc(O)c1C2=O` [Banoxantrone dihydrochloride], the “mean cytoplasmic OPP incorporation” value was found to be 87.9.

For `O=C1c2c(O)ccc(O)c2C(=O)c2c(NCCNCCO)ccc(NCCNCCO)c21` [Mitoxantrone dihydrochloride], the “mean cytoplasmic OPP incorporation” value worked out at 20.9.

For `O=C1c2ccccc2C(=O)c2c(NCCc3ccc(O)cc3)ccc(NCCc3ccc(O)cc3)c21`, the “mean cytoplasmic OPP incorporation” value was 120.

As to `CC(C)SC(=N)N` [S-Isopropylisothiourea hydrobromide], the “mean cytoplasmic OPP incorporation” value was found to be 102.

Regarding `CCCS(=O)(=O)c1nc(NC2CC2)cc(-c2ccc3c(ccn3C3CC(C)(C)NC(C)(C)C3)c2)n1`, the “mean cytoplasmic OPP incorporation” value amounted to 21.1.

`C=C1C(=O)O[C@@H](CCC)[C@@H]1C(=O)O` [Butyrolactone 3]: the “mean cytoplasmic OPP incorporation” value stood at 100.

Take `C[C@H](NC(=O)[C@@H]1CCCN1C(=O)[C@@H]1CCCN1C(=O)[C@@H](O)[C@H](N)Cc1ccccc1)C(N)=O` [Apstatin]: the “mean cytoplasmic OPP incorporation” value came to 101.

For the molecule `C[C@H](NC(=O)/C(C#N)=C/c1cccc(Br)n1)c1ccccc1`, the “mean cytoplasmic OPP incorporation” value is 56.2 ± 5.9.

For the molecule `CCC[C@H](NC(=O)/C(C#N)=C/c1cccc(Br)n1)c1ccccc1`, the “mean cytoplasmic OPP incorporation” value stood at 27.2.

On to `C[C@H](NC(=O)/C(C#N)=C/c1ccc(O)c(O)c1)c1ccccc1` [Tyrphostin B44, (+) enantiomer], for which the “mean cytoplasmic OPP incorporation” value was 96.

For the molecule `O=C(c1ccc(Cl)cc1Cl)n1nnc2ccccc21`, the “mean cytoplasmic OPP incorporation” value was found to be 111.

As for `CCCc1cc(C)[nH]c(=O)c1CNC(=O)c1cc(-c2ccnc(N3CCN(C)CC3)c2)cc2c1cnn2C(C)C`, the “mean cytoplasmic OPP incorporation” value amounted to 112.

For the molecule `O=C(/C=C/c1cccc(S(=O)(=O)Nc2ccccc2)c1)NO` [Belinostat (PXD101)], the “mean cytoplasmic OPP incorporation” value is 65.5.

In the case of `CC(=O)NCCc1c(Cc2ccccc2)[nH]c2ccccc12` [Luzindole], the “mean cytoplasmic OPP incorporation” value is 103.

`Cc1[nH]c2ccccc2c1CCNCc1ccc(/C=C/C(=O)NO)cc1` [Panobinostat]: the “mean cytoplasmic OPP incorporation” value was 51.6.

`CCCCCCCCCCCCCCCC(=O)C1=C(O)[C@@H](CO)OC1=O`: the “mean cytoplasmic OPP incorporation” value turned out to be 104.

For `N[C@H](C(=O)O)[C@H](OCc1ccccc1)C(=O)O` (racemic), the “mean cytoplasmic OPP incorporation” value was found to be 103.

For `CCS(=O)(=O)c1cccc(-c2cc(C(=O)NC3CCN(C)CC3)c(C)c3[nH]c4ncc(C)cc4c23)c1`, the “mean cytoplasmic OPP incorporation” value worked out at 46.8.

Regarding `COc1cc(C(=O)NC(=S)Nc2cccc(NC(=O)c3ccccc3)c2)cc(OC)c1OC`, the “mean cytoplasmic OPP incorporation” value amounted to 117.

For the molecule `CN(C)c1nc(N)c(C(=O)Nc2cccnc2)nc1Cl` [ACDPP hydrochloride], the “mean cytoplasmic OPP incorporation” value was found to be 97.2.

Consider `CN1CCC(c2c(O)cc(O)c3c(=O)cc(-c4ccccc4Cl)oc23)C(O)C1` (stereo not drawn) [Flavopiridol (Alvocidib) HCl], for which the “mean cytoplasmic OPP incorporation” value worked out at 58.4.

Take `Cc1cc2c(cc1C1(c3ccc(C(=O)O)cn3)CC1)C(C)(C)CCC2(C)C`: the “mean cytoplasmic OPP incorporation” value stood at 109.

As for `COc1cc(NC(C)CCCN)c2ncccc2c1` (stereo not drawn) [Primaquine diphosphate], the “mean cytoplasmic OPP incorporation” value turned out to be 36.1.

For the molecule `C/C(=N\NC(=O)C1C(=O)NCC1c1ccccc1)c1cccc(Br)c1` (stereo not drawn), the “mean cytoplasmic OPP incorporation” value was determined as 102.

For `O=C(O)c1cc(O)ccc1O` [Gentisic acid], the “mean cytoplasmic OPP incorporation” value was found to be 101.

As for `CC(=O)N[C@@H](CSCC=C(C)CCC=C(C)CCC=C(C)C)C(=O)O` [Acetyl-S-farnesyl-L-cysteine], the “mean cytoplasmic OPP incorporation” value stood at 123.

As for `OCC1OC(n2cnc3c(NC4CCCC4)nc(Cl)nc32)C(O)C1O` (stereo not drawn) [2-Chloro-N6-cyclopentyladenosine], the “mean cytoplasmic OPP incorporation” value came out at 116.

Take `CCCCCS(=O)(=O)CCCCCCCCCCn1c(-c2ccc(O)cc2)c(C)c2cc(O)ccc21`: the “mean cytoplasmic OPP incorporation” value worked out at 104.

As to `O=C(CCCN1C(=O)c2cccc3cccc(c23)C1=O)NO` [Nullscript], the “mean cytoplasmic OPP incorporation” value worked out at 97.6.

Take `CCN(CCN(C)C)C(=O)CNCc1cc(C(N)=O)ccn1`: the “mean cytoplasmic OPP incorporation” value came out at 96.2.

As for `O=C1NCCN1c1ncc([N+](=O)[O-])s1` [Niridazole], the “mean cytoplasmic OPP incorporation” value was 94.7.

Regarding `O=c1[nH]nc(Sc2ncc([N+](=O)[O-])s2)n1-c1ccc2c(c1)OCCO2`, the “mean cytoplasmic OPP incorporation” value amounted to 39.7 ± 16.

Take `C[C@H](CCC(=O)NCCS(=O)(=O)O)[C@H]1CC[C@H]2[C@@H]3CC[C@@H]4C[C@H](O)CC[C@]4(C)[C@H]3C[C@H](O)[C@]12C` [Taurodeoxycholic acid]: the “mean cytoplasmic OPP incorporation” value is 99.3.

For the molecule `O=C(NCCCN1CCC2(CC1)OCc1ccccc12)[C@H]1CCCN1Cc1ccccc1`, the “mean cytoplasmic OPP incorporation” value amounted to 108.

Consider `CCCCC[C@H](O)/C=C/[C@@H]1[C@H]2C/C(=C/CCCC(=O)O)C[C@H]2C[C@H]1O` [Carbacyclin], for which the “mean cytoplasmic OPP incorporation” value was 101.

Consider `Nc1nc(NCCc2ccc(O)cc2)nc2nc(-c3ccco3)nn12`, for which the “mean cytoplasmic OPP incorporation” value is 99.2.

For the molecule `CN(C)Cc1c(C(=O)NCCOc2ccc(C(=O)NO)cc2)oc2ccccc12`, the “mean cytoplasmic OPP incorporation” value came to 56.

On to `Cc1cc(C)c(N(Cc2ccccc2)S(=O)(=O)c2ccc(OCCNC(=O)c3cc4ccccc4o3)cc2)c(C(=O)NO)c1`, for which the “mean cytoplasmic OPP incorporation” value worked out at 103.

As to `COc1cc(C(=O)NCc2ccc(OCCN(C)C)cc2)cc(OC)c1OC` [Trimethobenzamide hydrochloride], the “mean cytoplasmic OPP incorporation” value worked out at 102.

Regarding `O=C(O)COc1ccc(OCCNC[C@H](O)COc2ccccc2)cc1` [ICI 215,001 hydrochloride], the “mean cytoplasmic OPP incorporation” value stood at 100.

On to `CCCCn1c(=O)c2[nH]c(C34CC5CC(CC3C5)C4)nc2n(CCCO)c1=O`, for which the “mean cytoplasmic OPP incorporation” value was 117.

`CCC(CC)[C@H](NC(C)=O)[C@@H]1[C@H](O)[C@@H](C(=O)O)C[C@H]1NC(=N)N` [Peramivir  Trihydrate]: the “mean cytoplasmic OPP incorporation” value was determined as 99.4.

For `c1ccc2sc(N3CCN(Cc4ccc5c(c4)OCO5)CC3)nc2c1` [2-[1-(4-Piperonyl)piperazinyl]benzothiazole], the “mean cytoplasmic OPP incorporation” value is 105.

Turning to `Cc1cc(/C=C/c2ccc3cc(N(C)C)ccc3[n+]2C)c(C)n1-c1ccccc1` [Pyrvinium pamoate], the “mean cytoplasmic OPP incorporation” value was 22.

As to `CNCCCCOc1ccccc1Cc1ccccc1` [Bifemelane hydrochloride], the “mean cytoplasmic OPP incorporation” value was found to be 107.

For the molecule `O=Cc1c2[nH]c3ccccc3c2cc2[nH]c3ccccc3c12` [6-Formylindolo [3,2-B] carbazole], the “mean cytoplasmic OPP incorporation” value amounted to 92.9.

Regarding `COc1ccc(OC)c(C(O)CNC(=O)CN)c1` (stereo not drawn) [Midodrine hydrochloride], the “mean cytoplasmic OPP incorporation” value amounted to 48.8.

For `COc1ccc2[nH]cc(CCNC(C)=O)c2c1` [Melatonin], the “mean cytoplasmic OPP incorporation” value was found to be 103 ± 4.6.

For the molecule `COc1ccc(C(=O)NCc2ccc(OCCN(C)C)cc2)cc1OC` [Itopride], the “mean cytoplasmic OPP incorporation” value stood at 89.3.

In the case of `CC(C)[C@H](N)C(=O)N[C@H](C(=O)N[C@H](C(=O)O)C(C)C)C(C)C`, the “mean cytoplasmic OPP incorporation” value was 114.

For `O=C(/C=C/C#Cc1cccc(NS(=O)(=O)c2ccccc2)c1)NO` [Oxamflatin], the “mean cytoplasmic OPP incorporation” value turned out to be 105.

With `COc1cccc2c1C(=O)c1c(O)c3c(c(O)c1C2=O)C[C@@](O)(C(=O)CO)C[C@@H]3O[C@H]1C[C@H](N)[C@@H](O)[C@H](C)O1` [Epirubicin HCl], the “mean cytoplasmic OPP incorporation” value turned out to be 59.5.

For the molecule `COc1cccc2c1C(=O)c1c(O)c3c(c(O)c1C2=O)C[C@@](O)(C(=O)CO)C[C@@H]3O[C@H]1C[C@H](N)[C@H](O)[C@H](C)O1` [Doxorubicin (Adriamycin)], the “mean cytoplasmic OPP incorporation” value came out at 67.1.

For `COc1cccc2c1C(=O)c1c(O)c3c(c(O)c1C2=O)C[C@@](O)(C(=O)CO)C[C@@H]3O[C@H]1C[C@H](N)[C@H](O)[C@H](C)O1` [Doxorubicin hydrochloride], the “mean cytoplasmic OPP incorporation” value came to 54.8 ± 17.

For the molecule `COc1cccc2c1C(=O)c1c(O)c3c(c(O)c1C2=O)C[C@@](O)(C(C)=O)C[C@@H]3O[C@H]1C[C@H](N)[C@H](O)[C@H](C)O1` [Daunorubicin HCl (Daunomycin HCl)], the “mean cytoplasmic OPP incorporation” value came to 59.9.

`COc1cccc2c1C(=O)c1c(O)c3c(c(O)c1C2=O)C[C@@](O)(C(=O)CO)C[C@@H]3O[C@H]1C[C@H](N)[C@H](O[C@@H]2CCCCO2)[C@H](C)O1` [Pirarubicin]: the “mean cytoplasmic OPP incorporation” value is 59.9.

Consider `CC(=O)[C@]1(O)Cc2c(O)c3c(c(O)c2[C@@H](O[C@H]2C[C@H](N)[C@H](O)[C@H](C)O2)C1)C(=O)c1ccccc1C3=O` [Idarubicin HCl], for which the “mean cytoplasmic OPP incorporation” value worked out at 60.3.

On to `COc1cccc2c1C(=O)c1c(O)c3c(c(O)c1C2=O)C[C@@](O)(C(C)=O)C[C@@H]3O[C@H]1C[C@H](N)[C@H](O)[C@H](C)O1` [Daunorubicin hydrochloride], for which the “mean cytoplasmic OPP incorporation” value was 40.7.
